MARV entry inh = qHTS for inhibitors of binding or entry into cells for Marburg Virus. Marburg virus pseudotyped entry inhibition, cell reporter. Potency, µM (top dose mostly 37.8 µM), actives largely listed as inhibitors. 1.8% of 300,000 active. AID 540276, 2011; calls by dose curve; tested in HEK293 cells
Vaccinia mCherry = qHTS for Stage-Specific Inhibitors of Vaccinia Orthopoxvirus: mCherry Reporter Primary qHTS. Vaccinia virus mCherry reporter infection, fluorescence. Potency, µM (doses to about 36.5 µM), most hits filed as inhibitors. 0.63% of 310,000 active; calls by dose curve; tested in A549 cells; further: nearly all actives have a fitted effect of over 35% in size
Sm TGR inh = qHTS Assay for the Inhibitors of Schistosoma Mansoni Peroxiredoxins. purified TGR, DTNB reduction, TNB absorbance 405 nm. Potency, µM (highest dose often 114 µM), usual class: inhibitors. 3% of 360,000 active; further: nearly all actives have a fitted effect of over 60% in size
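First, TGR (20 nM dispensed) and NADPH were mixed with compound. Second, a 15 min room-temperature incubation followed. Third, further NADPH and then DTNB were added to start the reaction. Finally, TNB absorbance was monitored kinetically.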
VACV Venus inh = qHTS for Stage-Specific Inhibitors of Vaccinia Orthopoxvirus: Venus Reporter Primary qHTS; Vaccinia virus Venus reporter expression, fluorescence; Potency, µM (series often up to 36.5 µM), usual class: inhibitors; 0.46% of 330,000 active; AID 720580, 2013; calls by dose curve; tested in A549 cells; further: nearly all actives have a fitted effect of over 30% in size
FMDV antiviral = High Throughput Screening for Foot and Mouth Disease Virus Antivirals | Potency, µM (series often up to 57.9 µM), actives largely listed as inhibitors | 1.2% of 410,000 active | FMDV antiviral cell-based qHTS | AID 1159524, 2015; calls by dose curve; tested in HEK293T cells; further: read-out not given here; nearly all actives have a fitted effect of over 45% in size
LASV entry inh = qHTS for Inhibitors of binding or entry into cells for Lassa Virus. Lassa virus pseudotype entry inhibition, cell reporter. AID 540256, 2011. 1.2% of 300,000 active. Potency, µM (highest dose often 37.9 µM), usual class: inhibitors; calls by dose curve; tested in HEK293 cells; further: nearly all actives have a fitted effect of over 50% in size
HeLa G2M arrest = Cell cycle validation with wells to cells screening paradigm; shares compounds with MARV entry inh; HeLa cell cycle G2/M arrest, Hoechst DNA content imaging; Potency, µM, hits mostly inhibitors; 60% of 25 active; AID 2441, 2010
WI-38 cytotox = High Content Assay for Compounds that inhibit the Assembly of the Perinucleolar Compartment: WI-38 Cytotoxicity | 120 tested, under 10 active | Potency, µM (titrated, usually from 46.1 µM), usual class: inhibitors | WI-38 normal lung fibroblasts, ATPLite luminescence ATP viability, 24 h | AID 2729, 2010 | shares compounds with MARV entry inh
PNC assembly inh = High Content Assay for Compounds that inhibit the Assembly of the Perinucleolar Compartment: Confirmation of PNC Inhibition; shares compounds with MARV entry inh; PC3M PTB-GFP, PNC prevalence imaging, 16 h; Potency, µM (series often up to 46.1 µM), actives largely listed as inhibitors; 50% of 120 active
PC3M casp3-7 = High Content Assay for Compounds that inhibit the Assembly of the Perinucleolar Compartment: PC3M Caspase 3/7 Activation; shares compounds with MARV entry inh; PC3M-GFP caspase 3/7 activation, luminescence, 24 h; activity change, positive = activation, % at 46.1 µM; 120 tested, under 10 active
Numbers stand for hits; ! = a repeat was not active. Most compounds without a hit are left out; they make up all but 5.4% or so of the library. Unless noted, the call rests on the fitted dose curve; in most records, active means well fitted curve in the direction sought with a large enough effect; inconclusive means small, poorly fitted or top-dose-only effect, or another doubt; inactive means no such curve, though single readings can be large; an effect the other way counts as inactive or inconclusive.

Screening COc1ccc(-n2c(Cc3cccn3C)nnc2SCC(=O)Nc2ccc(Cl)cc2)cc1 returned MARV entry inh inactive, Sm TGR inh 50.1µM and FMDV antiviral inactive.
Screening Cc1ccc(S(=O)(=O)/N=C2\C=C(NS(=O)(=O)c3ccccc3)C(=O)c3ccccc32)cc1 returned MARV entry inh inactive, Vaccinia mCherry inconclusive, VACV Venus inh inactive, FMDV antiviral inactive and LASV entry inh inactive.
Screening Cc1c(NC(=O)COC(=O)c2cc(-c3ccc(-c4ccccc4)cc3)nc3ccccc23)c(=O)n(-c2ccccc2)n1C returned MARV entry inh 0.581µM, Vaccinia mCherry inconclusive, Sm TGR inh inactive, VACV Venus inh inactive, FMDV antiviral inactive, LASV entry inh 0.891µM, WI-38 cytotox 7.94µM, PNC assembly inh 2µM and PC3M casp3-7 inactive.
For CCc1nc(SC)ncc1C(=O)N1CCN(c2cc(C)ccc2C)CC1 the results were Vaccinia mCherry inactive, Sm TGR inh inactive, VACV Venus inh inactive, FMDV antiviral inactive and LASV entry inh inactive.
`CCc1ccccc1N(C)C(=O)c1cn(CC(C)C)c(=O)c2cc(OC)c(OC)cc12` gave MARV entry inh inconclusive, Vaccinia mCherry inactive, Sm TGR inh inactive, VACV Venus inh inactive, FMDV antiviral inactive and LASV entry inh inconclusive.
Screening COc1cc(OC)c(NC(=O)Nc2ccc3c(c2)N(C)C(=O)c2ccccc2S3)cc1Cl returned MARV entry inh 10µM, Vaccinia mCherry inactive, Sm TGR inh inactive, VACV Venus inh inconclusive, FMDV antiviral inactive and LASV entry inh inactive.
CCc1ccc(S(=O)(=O)/N=C2/C=C(Sc3ncn[nH]3)C(=O)c3ccccc32)cc1 was read as MARV entry inh inconclusive, Vaccinia mCherry inconclusive, Sm TGR inh 0.316µM, VACV Venus inh 10µM, FMDV antiviral 31.6µM, LASV entry inh 12.6µM, WI-38 cytotox inconclusive, PNC assembly inh 28.2µM and PC3M casp3-7 inactive.
O=C1C(=Cc2cccs2)C(=O)c2ccccc21 was read as MARV entry inh inactive, Vaccinia mCherry inactive, Sm TGR inh inactive, VACV Venus inh inactive, FMDV antiviral inactive, LASV entry inh inactive, WI-38 cytotox inactive, PNC assembly inh inactive and PC3M casp3-7 inactive.
For O=C1C2C3C=CC(C3)C2C(=O)N1c1cccc(-c2nc3ccccc3o2)c1 (configuration not stated) the results were MARV entry inh inactive, Sm TGR inh inactive, VACV Venus inh inactive, FMDV antiviral inactive and LASV entry inh inactive.
CCc1ccc(S(=O)(=O)/N=C2\C=C(Nc3ccc(O)cc3)C(=O)c3ccccc32)cc1 was read as MARV entry inh inconclusive, Vaccinia mCherry inconclusive, Sm TGR inh inactive, VACV Venus inh 4µM, FMDV antiviral 35µM and LASV entry inh 4.5µM.
`Cc1c(NC(=O)CSc2nnc3c4ccccc4n(CCc4ccccc4)c3n2)c(=O)n(-c2ccccc2)n1C` gave MARV entry inh inconclusive, Sm TGR inh inactive, VACV Venus inh inconclusive, FMDV antiviral inconclusive, LASV entry inh 0.631µM, WI-38 cytotox inactive, PNC assembly inh 8.91µM and PC3M casp3-7 inactive.
`Cc1ccc(OCCn2cc(C(=S)N3CCCC3)c3ccccc32)cc1C` gave MARV entry inh 3.16µM, Vaccinia mCherry 3.98µM, Sm TGR inh inactive, VACV Venus inh inactive, FMDV antiviral inactive, LASV entry inh 2.82µM, WI-38 cytotox inactive, PNC assembly inh 7.94µM and PC3M casp3-7 inactive.
Screening Cc1ccc(CN2CCN(Cc3ccco3)CC2)cc1 returned Sm TGR inh inactive and FMDV antiviral inactive.
For Cn1c(N/N=C/c2cccs2)nc2c1c(=O)n(Cc1ccccc1)c(=O)n2C the results were MARV entry inh inconclusive, Vaccinia mCherry inactive, Sm TGR inh inactive, VACV Venus inh inactive, FMDV antiviral inconclusive and LASV entry inh inactive.
For O=C1C2C3CCC(C3)C2C(=O)N1Cc1ccco1 (configuration not stated) the results were MARV entry inh inactive, Vaccinia mCherry inactive, Sm TGR inh inactive, VACV Venus inh inactive, FMDV antiviral inactive and LASV entry inh inactive.
CCN(CC)CCOC(=O)c1ccc(NC(=O)c2cc3c(=O)n(CC)c4ccccc4c3s2)cc1 was read as MARV entry inh inactive, Vaccinia mCherry inactive, Sm TGR inh inactive, VACV Venus inh inactive, FMDV antiviral inactive and LASV entry inh inactive.
For Cc1cc(C)n(-c2nc3ccccc3s2)n1 the results were MARV entry inh inconclusive, Sm TGR inh inactive, FMDV antiviral inactive and LASV entry inh inactive.
For CCOc1ccc(CNC(=O)C2CCCN(S(=O)(=O)c3ccc4c(c3)CCCC(=O)N4)C2)cc1 (configuration not stated) the results were Vaccinia mCherry inactive, Sm TGR inh inactive, VACV Venus inh inactive, FMDV antiviral inconclusive and LASV entry inh inconclusive.
`COC(=O)Nc1nc2ccc(C(=O)c3cccs3)cc2[nH]1` gave MARV entry inh 0.159µM!, Vaccinia mCherry inconclusive, VACV Venus inh inconclusive, FMDV antiviral inactive, LASV entry inh inconclusive and HeLa G2M arrest 0.0708.
`CN(C)S(=O)(=O)c1ccc(C(=O)NCC(c2cccs2)N2CCOCC2)cc1` (configuration not stated) gave MARV entry inh inactive, Vaccinia mCherry inactive, Sm TGR inh 56µM, VACV Venus inh inactive, FMDV antiviral inactive and LASV entry inh inactive.
For O=C(N/N=C/c1cn(CCOc2ccccc2)c2ccccc12)c1ccncc1 the results were MARV entry inh inactive, Vaccinia mCherry inactive, Sm TGR inh inactive, VACV Venus inh inactive, FMDV antiviral inactive and LASV entry inh inconclusive.
`CC1(C)CCC2=C(O1)c1ccccc1C(=O)C2=O` gave MARV entry inh 13µM, Vaccinia mCherry inconclusive, VACV Venus inh inconclusive and FMDV antiviral inconclusive.
`CCOC(=O)c1ccc(NC(=O)CSc2cc(-c3ccccc3)nc(C)n2)cc1` gave MARV entry inh inconclusive, Vaccinia mCherry inactive, Sm TGR inh inactive, VACV Venus inh inactive, FMDV antiviral inactive and LASV entry inh inactive.

Screens as filed in PubChem.
